VACV Venus inh = qHTS for Stage-Specific Inhibitors of Vaccinia Orthopoxvirus: Venus Reporter Primary qHTS; Vaccinia virus Venus reporter expression, fluorescence; Potency, µM (titrated, usually from 36.5 µM), without a hit: top-dose activity change, negative = inhibition, most hits filed as inhibitors; 330,000 compounds, 0.46% hits; AID 720580, 2013; calls by dose curve; tested in A549 cells; note: nearly all actives have a fitted effect of over 30% in size
Pf growth 96h = Primary qHTS for delayed death inhibitors of the malarial parasite plastid, 96 hour incubation. 320,000 compounds, 6.9% hits. P. falciparum luciferase reporter growth, 96 h. AID 504834, 2011. Potency, µM (titrated, usually from 28.7 µM), without a hit: top-dose activity change, negative = inhibition, usual class: inhibitors
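Readout is luminescence from an integrated firefly luciferase in P. falciparum. Red cells, 2% hematocrit and 0.05% parasitemia final, were cultured with compound through two parasite generations (96 hours) at 37 C, 5% CO2.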
VACV mCherry inh = qHTS for Stage-Specific Inhibitors of Vaccinia Orthopoxvirus: mCherry Reporter Primary qHTS; Vaccinia virus mCherry reporter infection, fluorescence; Potency, µM (doses to about 36.5 µM), without a hit: at the highest dose activity change, negative = inhibition, hits mostly inhibitors; 310,000 compounds, 0.63% hits; calls by dose curve; tested in A549 cells; note: nearly all actives have a fitted effect of over 35% in size
Pf growth 48h = Primary qHTS for delayed death inhibitors of the malarial parasite plastid, 48 hour incubation; 310,000 compounds, 5.9% hits; P. falciparum luciferase growth in erythrocytes, 48 h; Potency, µM (highest dose often 28.7 µM), inactives show at the top dose activity change, negative = inhibition, actives largely listed as inhibitors
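Growth was read as firefly luciferase luminescence after a 48 h, 37 C, 5% CO2 exposure of compounds to reporter-bearing P. falciparum cultures (0.1% parasitemia, 2% hematocrit final) in Albumax-supplemented RPMI 1640.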
AMA1 RON2 block = qHTS for Inhibitors of AMA1-RON; Towards Development of Antimalarial Drug Lead: Primary Screen. AID 720542, 2013. 360,000 compounds, 0.2% hits. AlphaScreen AMA1-biotinylated RON2 peptide binding. Plasmodium falciparum AMA1 (3D7) - RON2 peptide interaction. Potency, µM (titrated, usually from 58.2 µM), inactives show top-dose activity change, negative = inhibition, most hits filed as inhibitors;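 note: 0% = vehicle wells and -100% = peptide control; nearly all actives have a fitted effect of over 45% in size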
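AMA1 (3D7) with his tag at 25 nM final met compounds first, then biotinylated RON2 peptide at 25 nM; detection used donor plus acceptor beads, 10 µg/mL apiece, read by AlphaScreen after 30 min at room temperature.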
Numbers without * were called inactive; i = inactive; ? = inconclusive; . = not tested or not shown; [ ] = remark or other dose. In the library only some 8.7% were active in any assay of this set; here they are far more common. Unless noted, calls come from the whole dose curve; as a rule, active = well fitted curve in the direction sought with a large enough effect; inconclusive = small, poorly fitted or top-dose-only effect, or another doubt; inactive = no such curve, though single readings can be large; an effect the other way counts as inactive or inconclusive. Unless noted, % is set by controls: 0 for no effect and ±100 for the full control effect; potency is the fitted concentration of half-maximal effect.

SMILES	VACV Venus inh	Pf growth 96h	VACV mCherry inh	Pf growth 48h	AMA1 RON2 block
COc1ccc(CC(=O)NNC(=O)COc2ccc3ccccc3c2)cc1	-12%	1.7µM*	-10%	20%	32%[2.32 µM]
O=C(C1CCN(S(=O)(=O)c2ccc3c(c2)OCCO3)CC1)N1CCc2ccccc21	-12%	10µM*	-19%	?	-11%
COc1ccc(C(C)=O)cc1Cn1nc(C)c([N+](=O)[O-])c1C	-13%	?	i	19µM*	39%
COc1cc2c(cc1OC)C(=O)N1[C@H]3c4cc(Cl)ccc4OC[C@@H]3[C@H](c3ccccc3)[C@]1(C)C(=O)N2	?	9.3µM*	?	15µM*	-7%
O=C(CSc1nnc(NC(=O)c2ccccc2C(=O)O)s1)Nc1ccccc1Cl	-12%	13µM*	-25%	-27%	-4%
O=S(=O)(c1cccc(Br)c1)N1CCN(c2ccnc3cc(Cl)ccc23)CC1	-24%	1.9µM*	-27%	3.7µM*	-17%
c1ccc(-c2ccc(SCc3cccnc3)nn2)nc1	?	-17%	11µM*	154%	?
O=C(Nc1cccc(-c2cccc(Cl)c2)c1)C1CCN(Cc2ccon2)CC1	.	8.3µM*	.	14%	-2%
COc1ccc(S(=O)(=O)NCCc2sc(C)nc2C)cc1F	0%	.	-11%	.	.
Cc1ccc(Cl)cc1N1CCN(C(=O)CCS(=O)(=O)c2cc(Br)cc3c2N(C(=O)C2CC2)CC3)CC1	-17%	.	-22%	.	.
COc1ccccc1N1CCN(S(=O)(=O)c2ccc(-n3cnnn3)c(C)c2)CC1	0%	1.7µM*	-5%	-4%	-3%
COc1ccccc1-c1cc(C(=O)N2CCOCC2)no1	-4%	?	-15%	97%	-1%
Cn1cc(C(=O)O)c(=O)c2cc(S(=O)(=O)N3CCCCC3)ccc21	-15%	.	i	.	.
Cc1cccc(NC(=O)NCCn2c(=O)oc3ccc(C)cc32)c1	-3%	.	-14%	.	.
Cn1cccc1Cc1nnc(SCC(=O)Nc2cccc(F)c2)n1CCc1ccccc1	-4%	-8%	-1%	?	-7%
Clc1ccc(Nc2nc(Nc3ccc(Cl)cc3)nc(N3CCOCC3)n2)cc1	-22%	.	16%	.	.
Oc1cccc(/C=N/Nc2cc(N3CCCC3)nc(N3CCCC3)n2)c1	?	?	-16%	2.9µM*	6%
CCn1cc(C(=O)N[C@H](C)c2ccccc2)c(=O)c2cc(F)c(N3CCN(C)CC3)cc21	-26%	12µM*	-19%	.	14%
CN(CC(=O)Nc1ccc(F)cc1)c1ccc(S(=O)(=O)N2CCCCC2)cc1[N+](=O)[O-]	?	?	?	?	-7%
COc1cc(O)c(C(CCN2CCCC2)c2cc(OC)c(OC)c(OC)c2)c(OC)c1 (centres undefined)	-14%	2.9µM*	i	4.1µM*	-6%
COc1cccc(NC(=O)c2oc3ccccc3c2NC(=O)c2ccc(C(F)(F)F)cc2)c1	-21%	.	i	.	.
COc1ccc(CCNC(=O)c2cc(=O)[nH]c3ccc(S(=O)(=O)N4CCCCC4)cc23)cc1OC	-3%	.	-5%	.	.
COc1ccc(-c2c3c(=O)n(C)c(=O)n(C)c3c3c(-c4ccccc4)nc4ccccc4n23)cc1	4%	.	-3%	.	.
CC1C(=O)C(C)C(c2ccc(Br)cc2)NC1c1ccc(Br)cc1 (centres undefined)	.	3.7µM*	.	?	0%
Nc1c(S(=O)(=O)c2cccs2)c2nc3ccccc3nc2n1CCc1ccccc1	.	3.3µM*	.	?	.
C#CCNC(=O)C1=C[C@@H](c2csc3ccccc23)C[C@@H](OCc2ccc(CO)cc2)O1	-16%	5.2µM*	?	?	-13%
CCn1c2ccccc2c2cc(/C=C3\C=Cc4ccccc43)ccc21	-7%	.	37%	.	.
Cc1cc(C(=O)Nc2ccc(C(C)C)cc2)c2c(C)nn(-c3ccccc3)c2n1	8%	.	-12%	.	.
